Measurements taken from PubChem BioAssay (NCI).
“And” between values parts separate entries of the source, which are not always exact repeats. Equal values may be shown once. Compounds without any hit were thinned out: in the full panel of roughly 83,000, 20% have a hit.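 Plates (96-well) were seeded with cells, treated with compound at one concentration, and incubated for 48 hours before percent growth was determined.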 The source made the active and inactive calls. Rule for the calls: active = growth percent below 10; inactive = the rest.

What was measured:
Experiment in all cases: NCI-60 one-dose screen, 48 h (100 = growth as untreated, 0 = no growth, -100 = all killed)
Settings in all cases: 10 µM unless noted
HCT-15 colon = tested on: HCT-15 colon
HT29 colon = tested on: HT29 colon
SNB-75 CNS = tested on: SNB-75 CNS
SNB-19 CNS = tested on: SNB-19 CNS
U251 CNS = tested on: U251 CNS
PC-3 prostate = tested on: PC-3 prostate
SK-MEL-5 melanoma = tested on: SK-MEL-5 melanoma
UACC-62 melanoma = tested on: UACC-62 melanoma
LOX IMVI melanoma = tested on: LOX IMVI melanoma
SK-MEL-28 melanoma = tested on: SK-MEL-28 melanoma
SK-MEL-2 melanoma = tested on: SK-MEL-2 melanoma
EKVX NSCLC = tested on: EKVX NSCLC
SN12C renal = tested on: SN12C renal
UO-31 renal = tested on: UO-31 renal
TK-10 renal = tested on: TK-10 renal
ACHN renal = tested on: ACHN renal
CAKI-1 renal = tested on: CAKI-1 renal
A498 renal = tested on: A498 renal
CCRF-CEM leukemia = tested on: CCRF-CEM leukemia
MOLT-4 leukemia = tested on: MOLT-4 leukemia

| SMILES | growth (HCT-15 colon) | growth (HT29 colon) | growth (SNB-75 CNS) | growth (SNB-19 CNS) | growth (U251 CNS) | growth (PC-3 prostate) | growth (SK-MEL-5 melanoma) | growth (UACC-62 melanoma) | growth (LOX IMVI melanoma) | growth (SK-MEL-28 melanoma) | growth (SK-MEL-2 melanoma) | growth (EKVX NSCLC) | growth (SN12C renal) | growth (UO-31 renal) | growth (TK-10 renal) | growth (ACHN renal) | growth (CAKI-1 renal) | growth (A498 renal) | growth (CCRF-CEM leukemia) | growth (MOLT-4 leukemia) |
| --- | --- | --- | --- | --- | --- | --- | --- | --- | --- | --- | --- | --- | --- | --- | --- | --- | --- | --- | --- | --- |
| COc1ccc(Cn2cc(C(=O)Nc3cccnc3Nc3ccccc3)nn2)cc1 | 94.8% (inactive) | 106% (inactive) | 89.2% (inactive) | 93.3% (inactive) | 99.5% (inactive) | 91% (inactive) | 90.2% (inactive) | 83.2% (inactive) | 92% (inactive) | 113% (inactive) | 107% (inactive) | 92.8% (inactive) | 86.5% (inactive) | 70.9% (inactive) | 95.1% (inactive) | 105% (inactive) | 88.4% (inactive) | 117% (inactive) | 108% (inactive) | 93.5% (inactive) |
| CC(=O)c1nn(-c2ccccc2)/c(=N/N=Cc2cn(-c3ccccc3)nc2-c2cc3ccccc3oc2=O)s1 | 98.1% (inactive) | 109% (inactive) | 104% (inactive) | 103% (inactive) | 91.6% (inactive) | 101% (inactive) | 101% (inactive) | 92.9% (inactive) | 98.9% (inactive) | 111% (inactive) | 103% (inactive) | 97.2% (inactive) | 105% (inactive) | 84% (inactive) | 103% (inactive) | 101% (inactive) | 88.5% (inactive) | 120% (inactive) | 101% (inactive) | 95.9% (inactive) |
| CN1CCN(C(=O)OCc2nc3c(N4CCOCC4)nc(Cl)nc3n2C)CC1 | -55.4% (active) | -67.7% (active) | -21.7% (active) | 57.9% (inactive) | -14.1% (active) | -16.9% (active) | -12.8% (active) | -78% (active) | -96.2% (active) | -95.5% (active) | -57.4% (active) | -43.6% (active) | -75.1% (active) | -100% (active) | -78% (active) | -94.5% (active) | -75.2% (active) | -15.5% (active) | -6.96% (active) | -24.8% (active) |
| COc1nc2ccc(C)cc2cc1/C=[N+](\[O-])c1ccccc1 | 77.2% (inactive) | 95.1% (inactive) | 79.5% (inactive) | 86.6% (inactive) | 95.4% (inactive) | 68.2% (inactive) | 96.2% (inactive) | 76.6% (inactive) | 77.8% (inactive) | 97.6% (inactive) | 100% (inactive) | 77.8% (inactive) | 90.1% (inactive) | 59.4% (inactive) | 116% (inactive) | 83.5% (inactive) | 82.3% (inactive) | 75.6% (inactive) | 46.6% (inactive) | 82.8% (inactive) |
| Nc1nc(N)c2c(n1)NC(c1cccc(Nc3ccnc4cc(C(F)(F)F)ccc34)c1)CC(c1ccc(F)cc1)=N2 (stereo not given) | 21.3% (inactive) | 12.5% (inactive) | 47.1% (inactive) | 61.3% (inactive) | 33.6% (inactive) | 34.4% (inactive) | 30.4% (inactive) | 71.4% (inactive) | 40.5% (inactive) | 79.2% (inactive) | 37.3% (inactive) | 47% (inactive) | 59.8% (inactive) | 53.7% (inactive) | 91.8% (inactive) | 75.5% (inactive) | 47.1% (inactive) | 78.1% (inactive) | 25% (inactive) | 2.74% (active) |
| Nc1[nH]nc(Nc2ccccc2)c1-c1nc2ccccc2s1 | 11.1% (inactive) | 58.5% (inactive) | 44.2% (inactive) | 34% (inactive) | 22% (inactive) | 14.9% (inactive) | 57.6% (inactive) | 27.2% (inactive) | -79.1% (active) | 35.4% (inactive) | 26.8% (inactive) | 19% (inactive) | 34.2% (inactive) | 18.8% (inactive) | 23% (inactive) | 15.5% (inactive) | 25.1% (inactive) | 46.8% (inactive) | 8.45% (active) | 4.06% (active) |
| O=C(CN1C(=O)S/C(=C\C(Cl)=C\c2ccccc2)C1=O)NCCCn1ccnc1 | 1.15% (active) | 10.5% (inactive) | 32% (inactive) | 57.5% (inactive) | 45.6% (inactive) | 45.8% (inactive) | 64.1% (inactive) | 18.8% (inactive) | -52.3% (active) | 12.4% (inactive) | 38.2% (inactive) | 41.2% (inactive) | 26.1% (inactive) | 48.7% (inactive) | 36.2% (inactive) | 5.51% (active) | 50.5% (inactive) | 95.7% (inactive) | 5.11% (active) | 6.18% (active) |
| COc1ccccc1/C=C1\COc2ccc(O)cc2C1=O | 48.7% (inactive) | 51.6% (inactive) | 96% (inactive) | 90.6% (inactive) | 62.3% (inactive) | 75.8% (inactive) | 66.5% (inactive) | 69.1% (inactive) | 34.6% (inactive) | 101% (inactive) | 93.5% (inactive) | 102% (inactive) | 72% (inactive) | 74.6% (inactive) | 93.3% (inactive) | 57.8% (inactive) | 68.1% (inactive) | 109% (inactive) | 6.4% (active) | 21% (inactive) |
| COc1ccc(C(c2cc(OC)c(OC)c(OC)c2)n2ccnc2)cc1O (stereo not given) | 7.7% (active) | 5.94% (active) | 56.7% (inactive) | 30.5% (inactive) | 15.5% (inactive) | 20.7% (inactive) | -12.9% (active) | 36.5% (inactive) | 25.7% (inactive) | 62.9% (inactive) | 43.5% (inactive) | 30.2% (inactive) | 37.6% (inactive) | 62% (inactive) | 52.9% (inactive) | 42.4% (inactive) | 41.3% (inactive) | 8.04% (active) | 6.97% (active) | 14% (inactive) |
| COc1cc(F)c(/C=C/c2cc(/C=C/c3cc(OC)c(OC)cc3F)n(-c3cc(F)cc(F)c3)n2)cc1OC | 11.5% (inactive) | 22.9% (inactive) | 105% (inactive) | 56.7% (inactive) | -1.48% (active) | 10.4% (inactive) | 23.6% (inactive) | 26.8% (inactive) | 18.6% (inactive) | -28.1% (active) | 59.5% (inactive) | 57.7% (inactive) | 72.5% (inactive) | 85.4% (inactive) | 68.9% (inactive) | 117% (inactive) | 98.5% (inactive) | 92.4% (inactive) | 51.9% (inactive) | 71.5% (inactive) |
| CCCCCCCCCCCCCCCC[N+](C)(C)CCN(Cc1ccc(OC)cc1)c1ncccn1 | 74.4% (inactive) and 94.5% (inactive) | -100% (active) and 18.2% (inactive) | 51.9% (inactive) and 13% (inactive) | -48.7% (active) and 41.9% (inactive) | -82.5% (active) and 29.2% (inactive) | -78% (active) and 15.4% (inactive) | 8.82% (active) and 39.8% (inactive) | -39.6% (active) and 19% (inactive) | -76.8% (active) and 23.8% (inactive) | 33.3% (inactive) and 52.9% (inactive) | 59.8% (inactive) | -84.6% (active) | -57.9% (active) and 34% (inactive) | 9.57% (active) and 80.3% (inactive) | -90.3% (active) and 71.7% (inactive) | 45.7% (inactive) and 67% (inactive) | 44.1% (inactive) | -70.4% (active) | -53.1% (active) and 23.7% (inactive) | -52% (active) and 23.9% (inactive) |
| CC(=O)c1c(C)nc2ccccc2c1/C=C/c1cccc(C)c1 | 31.3% (inactive) | 18.5% (inactive) | 60% (inactive) | 74.1% (inactive) | 49.8% (inactive) | 65.8% (inactive) | 54.3% (inactive) | 47.8% (inactive) | 42% (inactive) | 75% (inactive) | 36.2% (inactive) | 71.5% (inactive) | 67.7% (inactive) | 56.4% (inactive) | 79.9% (inactive) | 73.7% (inactive) | 46.3% (inactive) | 50.1% (inactive) | 54.4% (inactive) | 31% (inactive) |
| CN1Cn2c(ccc2C(F)(F)F)C(=O)CS1(=O)=O | 105% (inactive) | 105% (inactive) | 79.1% (inactive) | 105% (inactive) | 101% (inactive) | 105% (inactive) | 103% (inactive) | 99.4% (inactive) | 99.2% (inactive) | 105% (inactive) | 105% (inactive) | 99.2% (inactive) | 104% (inactive) | 82.9% (inactive) | 103% (inactive) | 99.4% (inactive) | 94.1% (inactive) | 96.1% (inactive) | 105% (inactive) | 101% (inactive) |
| Cc1ccc(C(=O)N(CCCN)[C@@H](c2nc3cc(Cl)ccc3c(=O)n2Cc2ccccc2)C(C)C)cc1 | -50% (active) | 0.611% (active) | -18.7% (active) | 5.11% (active) | -65% (active) | 16.4% (inactive) | -94.2% (active) | -79.6% (active) | -90% (active) | -31% (active) | -43% (active) | -7.16% (active) | -15.6% (active) | 5.01% (active) | -33.5% (active) | -28.3% (active) | 4.04% (active) | -4.18% (active) | 1.72% (active) | -29.3% (active) |
